# Data reported in publication PMC11062922 (Nature Chemical Biology, 2023).
# Where two headings read alike, the source gives them in different places.
# Tests used:
# Set-up in all cases: species or system human, MV4-11 + K-562 + COLO205 + SK-N-BE2 + OVCAR-8
# [1] = test system: CDK6; conditions: read-out: apparent Kd; compound concentrations:100 nM and 1000 nM (sheet 'Samples'); n = 1
# [2] = test system: FYN; conditions: read-out: apparent Kd; compound concentrations:100 nM and 1000 nM (sheet 'Samples'); n = 1
# [3] = test system: MAP2K2; conditions: read-out: apparent Kd; compound concentrations:100 nM and 1000 nM (sheet 'Samples'); n = 1
# [4] = test system: MAPK14; conditions: read-out: apparent Kd; compound concentrations:100 nM and 1000 nM (sheet 'Samples'); n = 1
# [5] = test system: PI4KA; conditions: read-out: apparent Kd; compound concentrations:100 nM and 1000 nM (sheet 'Samples'); n = 1
# [6] = test system: PIK3C2A; conditions: read-out: apparent Kd; compound concentrations:100 nM and 1000 nM (sheet 'Samples'); n = 1
# [7] = test system: PIK3C3; conditions: read-out: apparent Kd; compound concentrations:100 nM and 1000 nM (sheet 'Samples'); n = 1
# [8] = test system: PIK3CB; conditions: read-out: apparent Kd; compound concentrations: 100 nM and 1000 nM (sheet 'Samples'), CATDS: 0.44243244506727197; n = 1
# [9] = test system: PIK3CD; conditions: read-out: apparent Kd; compound concentrations: 100 nM and 1000 nM (sheet 'Samples'), CATDS: 0.27438684743153402; n = 1
# [10] = test system: PIM2; conditions: read-out: apparent Kd; compound concentrations:100 nM and 1000 nM (sheet 'Samples'); n = 1
# [11] = test system: PRKDC; conditions: read-out: apparent Kd; compound concentrations:100 nM and 1000 nM (sheet 'Samples'); n = 1
# [12] = test system: RIOK2; conditions: read-out: apparent Kd, n = 1
# [13] = test system: VDAC3; conditions: read-out: apparent Kd; compound concentrations:100 nM and 1000 nM (sheet 'Samples'); n = 1
# [14] = test system: CIT; conditions: read-out: apparent Kd; compound concentrations:100 nM and 1000 nM (sheet 'Samples'); n = 1
# [15] = test system: COX5A; conditions: read-out: apparent Kd; compound concentrations:100 nM and 1000 nM (sheet 'Samples'); n = 1
# [16] = test system: CSNK1A1; conditions: read-out: apparent Kd, n = 1
# [17] = test system: CSNK1D; conditions: read-out: apparent Kd, n = 1
# [18] = test system: CSNK1E; conditions: read-out: apparent Kd, n = 1
# [19] = test system: DDR2; conditions: read-out: apparent Kd; compound concentrations:100 nM and 1000 nM (sheet 'Samples'); n = 1
# [20] = test system: GAK; conditions: read-out: apparent Kd; compound concentrations:100 nM and 1000 nM (sheet 'Samples'); n = 1
# [21] = test system: MAPK10; conditions: read-out: apparent Kd; compound concentrations:100 nM and 1000 nM (sheet 'Samples'); n = 1
# [22] = test system: MAPK11; conditions: read-out: apparent Kd; compound concentrations:100 nM and 1000 nM (sheet 'Samples'); n = 1
# [23] = test system: MAPK9; conditions: read-out: apparent Kd; compound concentrations:100 nM and 1000 nM (sheet 'Samples'); n = 1
# [24] = test system: MAPKAPK2; conditions: read-out: apparent Kd; compound concentrations:100 nM and 1000 nM (sheet 'Samples'); n = 1
# [25] = test system: NLK; conditions: read-out: apparent Kd; compound concentrations:100 nM and 1000 nM (sheet 'Samples'); n = 1
# [26] = test system: NNT; conditions: read-out: apparent Kd; compound concentrations:100 nM and 1000 nM (sheet 'Samples'); n = 1
# [27] = test system: PIP4K2C; conditions: read-out: apparent Kd; compound concentrations:100 nM and 1000 nM (sheet 'Samples'); n = 1
# [28] = test system: PKN3; conditions: read-out: apparent Kd; compound concentrations:100 nM and 1000 nM (sheet 'Samples'); n = 1
# [29] = test system: PRKD2; conditions: read-out: apparent Kd; compound concentrations:100 nM and 1000 nM (sheet 'Samples'); n = 1
# [30] = test system: PSMC3; conditions: read-out: apparent Kd; compound concentrations:100 nM and 1000 nM (sheet 'Samples'); n = 1
# [31] = test system: RIPK2; conditions: read-out: apparent Kd; compound concentrations:100 nM and 1000 nM (sheet 'Samples'); n = 1
# [32] = test system: TGFBR1; conditions: read-out: apparent Kd; compound concentrations:100 nM and 1000 nM (sheet 'Samples'); n = 1
# [33] = test system: CDKL5; conditions: read-out: apparent Kd; compound concentrations: 100 nM and 1000 nM (sheet 'Samples'), CATDS: 6.7048972560418404E-2; n = 1
# [34] = test system: CLK1; conditions: read-out: apparent Kd; compound concentrations: 100 nM and 1000 nM (sheet 'Samples'), CATDS: 9.1245201473329901E-2; n = 1
# [35] = test system: CLK4; conditions: read-out: apparent Kd; compound concentrations: 100 nM and 1000 nM (sheet 'Samples'), CATDS: 8.9493688970087706E-2; n = 1
# [36] = test system: DYRK1A; conditions: read-out: apparent Kd; compound concentrations: 100 nM and 1000 nM (sheet 'Samples'), CATDS: 7.8911513629173299E-2; n = 1
# [37] = test system: MAPK8; conditions: read-out: apparent Kd; compound concentrations: 100 nM and 1000 nM (sheet 'Samples'), CATDS: 6.0987882625533299E-2; n = 1
# [38] = test system: MELK; conditions: read-out: apparent Kd; compound concentrations: 100 nM and 1000 nM (sheet 'Samples'), CATDS: 6.0030175657403803E-2; n = 1
# [39] = test system: NQO2; conditions: read-out: apparent Kd; compound concentrations: 100 nM and 1000 nM (sheet 'Samples'), CATDS: 6.6170323393418801E-2; n = 1
# [40] = test system: TGFBR2; conditions: read-out: apparent Kd; compound concentrations: 100 nM and 1000 nM (sheet 'Samples'), CATDS: 8.1907636331175093E-2; n = 1
# [41] = compound concentrations:100 nM and 1000 nM (sheet 'Samples')
smiles,measurement,setting,value
O=c1cc(N2CCOCC2)nc2n(Cc3cccc(F)c3)ccn12 [GSK2297430A],potency estimated from few doses,[1],2000 nM
same,potency estimated from few doses,[2],1140 nM
same,potency estimated from few doses,[3],1780 nM
same,potency estimated from few doses,[4],1450 nM
same,potency estimated from few doses,[5],1610 nM
same,potency estimated from few doses,[6],2440 nM
same,potency estimated from few doses,[7],235 nM
same,potency estimated from few doses,[8],31.5 nM
same,potency estimated from few doses,[9],68.1 nM
same,potency estimated from few doses,[10],1670 nM
same,potency estimated from few doses,[11],1130 nM
same,potency estimated from few doses,[12]; [41],1490 nM
same,potency estimated from few doses,[13],1830 nM
CN1CCC(n2cnc(-c3ccc(F)cc3)c2-c2ccnc(N)n2)CC1 [SB-220455],potency estimated from few doses,[14],230 nM
same,potency estimated from few doses,[15],656 nM
same,potency estimated from few doses,[16]; [41],24.7 nM
same,potency estimated from few doses,[17]; [41],2.26 nM
same,potency estimated from few doses,[18]; [41],5.87 nM
same,potency estimated from few doses,[19],578 nM
same,potency estimated from few doses,[20],1350 nM
same,potency estimated from few doses,[3],185 nM
same,potency estimated from few doses,[21],784 nM
same,potency estimated from few doses,[22],1130 nM
same,potency estimated from few doses,[4],22 nM
same,potency estimated from few doses,[23],450 nM
same,potency estimated from few doses,[24],3.88 nM
same,potency estimated from few doses,[25],81.5 nM
same,potency estimated from few doses,[26],1290 nM
same,potency estimated from few doses,[27],2310 nM
same,potency estimated from few doses,[28],1520 nM
same,potency estimated from few doses,[29],1580 nM
same,potency estimated from few doses,[30],1920 nM
same,potency estimated from few doses,[31],246 nM
same,potency estimated from few doses,[32],2020 nM
FC(F)(F)CNc1nccc(-c2cnn3ncccc23)n1 [GW683003X],potency estimated from few doses,[33],1220 nM
same,potency estimated from few doses,[34],572 nM
same,potency estimated from few doses,[35],596 nM
same,potency estimated from few doses,"[16]; compound concentrations: 100 nM and 1000 nM (sheet 'Samples'), CATDS: 7.1676757807884198E-2",1010 nM
same,potency estimated from few doses,"[17]; compound concentrations: 100 nM and 1000 nM (sheet 'Samples'), CATDS: 0.23797441251711701",117 nM
same,potency estimated from few doses,"[18]; compound concentrations: 100 nM and 1000 nM (sheet 'Samples'), CATDS: 0.17923780337449699",176 nM
same,potency estimated from few doses,[36],792 nM
same,potency estimated from few doses,[37],1650 nM
same,potency estimated from few doses,[38],1740 nM
same,potency estimated from few doses,[39],1270 nM
same,potency estimated from few doses,"[12]; compound concentrations: 100 nM and 1000 nM (sheet 'Samples'), CATDS: 9.8324164530309899E-2",491 nM
same,potency estimated from few doses,[40],726 nM
